# TcdB GH inh = TcdB glycohydrolase inhibitors, primary screen, biochemical, single point, plate reader | Toxin B (Clostridioides difficile), P18177 | TcdB glycohydrolase enzymatic assay | inhibition, % at 9.99 µM | 350,000 compounds, 0.24% hits | AID 652162, 2013; in the data active = inhibition above about 10%
# FBA Mtb inh = Mtb FBA enzyme inhibitors, primary screen, biochemical, fluorescence, strain H37Rv; purified M. tuberculosis FBA, fluorescence read-out; inhibition, % at 1 µM; 360,000 compounds, 2.3% hits; in the data active = inhibition above about 27%
# Y pestis TopoI = Yersinia pestis topoisomerase I inhibitors, primary screen, biochemical, cleavage product accumulation, plate reader, single point; Y. pestis Topo-I cleavage product accumulation; activity, % at 10 µM; DNA topoisomerase I (Yersinia pestis CO92); 360,000 compounds, 0.064% hits; in the data active = activity above about 50%, passing the limit was not always enough
# GDH-TPI inh = GDH-TPI coupling enzyme inhibitors, primary screen, artefact control for M. tuberculosis FBA inhibitor project, biochemical, absorbance, full deck; 360,000 compounds, 1.2% hits; GDH-TPI coupled enzyme counterscreen, NADH absorbance; inhibition, % at 4.8 µM; in the data active = inhibition above about 30%
# PrPC surface inh = inhibitors of human cell surface prion protein PrPC, primary screen, cell-based, TR-FRET. TR-FRET read-out. inhibition, % at 13.8 µM. 370,000 compounds, 0.43% hits. AID 720596, 2013; in the data active = inhibition above about 24%
# Numbers stand for hits; – = inactive; · = no result shown; + = active, no number. In the library only some 3.2% were active in any assay of this set; here they are far more common.
SMILES,TcdB GH inh,FBA Mtb inh,Y pestis TopoI,GDH-TPI inh,PrPC surface inh
CCCC(NC(=O)COc1cc2c(c3oc(=O)c(C)c(C)c13)CCC(C)(C)O2)C(=O)O (stereo unspecified),–,+,–,–,–
Cc1cc(/C=C(\C#N)C(=O)O)c(C)n1-c1ccc(Br)cc1,–,–,–,32,–
Cc1ccc(-n2nc3cc(C)c(N)cc3n2)cc1,·,–,–,–,–
C[C@H](CO)N1C[C@H](C)[C@@H](CN(C)S(=O)(=O)c2cn(C)cn2)Oc2ccc(NC(=O)Nc3ccc(C(F)(F)F)cc3)cc2C1=O,–,·,·,·,·
CN(C)c1ccc(C2N3CC4(C)CN2CC(C)(C3)C4O)cc1 (stereo unspecified),–,–,–,42,–
CN1c2ccc(-c3ccccc3F)cc2[C@H]2[C@H](CCN2S(=O)(=O)c2ccccc2)[C@@H]1CO,–,·,·,·,·
CN(C)/C=C/C(=O)c1ccc(F)cc1,·,–,–,–,–
C[C@H](CO)N1C[C@H](C)[C@H](CN(C)CC2CCCCC2)OCCCC[C@H](C)Oc2ccc(NC(=O)Nc3ccc4c(c3)OCO4)cc2C1=O,–,·,·,·,·
CN1c2ccsc2/C(=N/NC(=O)c2c(F)cccc2F)CS1(=O)=O,·,–,–,34.4,–
COCC#Cc1ccc2c(c1)O[C@@H](CN(C)Cc1ccncc1)[C@@H](C)CN([C@H](C)CO)S2(=O)=O,–,·,·,·,·
C[C@@H]1CN([C@H](C)CO)C(=O)c2cc(NS(=O)(=O)c3ccc(F)cc3)ccc2O[C@@H](C)CCCCO[C@H]1CN(C)Cc1ccc(Cl)c(Cl)c1,–,·,·,·,·
O=C(CCS(=O)(=O)c1ccccc1)Nc1nc(-c2ccc(F)cc2)cs1,–,–,–,33.8,–
O=C(O)c1ccc(N/N=C/c2cccc(F)c2)cc1,·,–,–,37,–
COc1cccc(C(CNc2ccc(S(=O)(=O)N3CCN(C)CC3)cc2[N+](=O)[O-])N(C)C)c1 (stereo unspecified),17.4,–,–,–,–
C=C(C)Cc1c(C)c(C#N)c2nc3ccccc3n2c1NCCCN(C)C,–,–,–,–,–
C[C@@H]1CN([C@@H](C)CO)C(=O)c2cc(NC(=O)CCC(F)(F)F)ccc2O[C@H]1CN(C)Cc1ccc(Oc2ccccc2)cc1,–,·,·,·,·
COc1ccc(/C=N/NC(=O)c2ccc(Cn3cc([N+](=O)[O-])cn3)o2)cc1O,·,–,–,37.0,–
COc1cc(/C=N/NC(=O)c2ccc(O)cc2)ccc1OCC(=O)N1CC(C)OC(C)C1 (stereo unspecified),–,–,–,52,–
Cc1cc(NC(=O)c2ccc3c(c2)OCCO3)ccc1NC(=O)c1ccco1,–,–,–,–,–
Nc1ccc2nc(-c3ccccn3)[nH]c2c1,·,–,–,–,–
C/C=C/c1ccc([C@H]2[C@@H](CO)N3CCCCN(C(=O)Nc4ccc(F)cc4)C[C@H]23)cc1,–,·,·,·,·
c1ccc2sc(-c3ccncc3)nc2c1,–,–,–,–,–
CC1(C)CC(=O)C=C(Nc2ccc([N+](=O)[O-])cc2)C1,–,–,–,47,–
CNc1cncc(-c2cccc(C(=O)NCCN(C)C)c2)n1,–,121,–,–,–
CNC[C@H]1Oc2ccc(NS(=O)(=O)c3ccc(Cl)cc3)cc2C(=O)N([C@H](C)CO)C[C@H]1C,–,·,·,·,·
SMILES,TcdB GH inh,FBA Mtb inh,Y pestis TopoI,GDH-TPI inh,PrPC surface inh
Nc1ccc2nc(-c3cccs3)[nH]c2c1,13,+,–,–,–
COc1ccc(C(=O)Nc2cnc3ccccn3c2=O)cc1,–,–,–,49.3,–
COc1ccc(C(=O)NCCNc2nc3cc(C)cc(C)c3cc2C#N)c(OC)c1,–,·,·,·,–
COc1ccc(CN(C)C[C@H]2Oc3ccc(NC(=O)CCC(F)(F)F)cc3C(=O)N([C@@H](C)CO)C[C@H]2C)cc1,–,·,·,·,·
C[C@@H]1CCCCO[C@H](CN(C)C(=O)C2CCCCC2)[C@@H](C)CN([C@@H](C)CO)C(=O)c2cc(NS(C)(=O)=O)ccc2O1,–,·,·,·,·
C#CCNC(=O)C1=C[C@@H](C(C)(C)C)C[C@@H](OCCCCO)O1,–,·,·,·,·
CCC(=O)Nc1nnc(S(=O)(=O)N(C)Cc2ccco2)s1,–,–,–,–,–
COc1ccc(O)c(/C=N/NC(=O)CCC(=O)Nc2cccc(C)c2)c1,–,–,–,–,–
CCOc1c2ccc(C(=O)NCc3ccccc3OC)cc2nn1CC,·,47,–,–,–
CO[C@H]1CN(C)C(=O)c2cc(NC(=O)CC(F)(F)F)ccc2OC[C@H](C)N(CCC(F)(F)F)C[C@@H]1C,–,·,·,·,·
Cn1cnc(CCNC(=O)C[C@@H]2CC[C@@H]3[C@H](COC[C@H](O)CN3C(=O)C3CCCC3)O2)c1,–,·,·,·,·
Cc1csc(N/N=C/c2ccc(O)c([N+](=O)[O-])c2)n1,·,–,–,39,–
O=C(N/N=C/C(Br)=C/c1ccccc1)c1ccncc1,–,–,–,36.0,–
C[C@@H]1CCCCO[C@H](CN(C)Cc2ccccc2)[C@@H](C)CN([C@@H](C)CO)C(=O)c2cc(NC(=O)Nc3ccccc3)ccc2O1,–,·,·,·,·
CCNC(=O)C[C@@H]1CC[C@@H]2[C@@H](COc3ccc(NC(=O)C4CCOCC4)cc3C(=O)N2C)O1,–,·,·,·,·
CCOc1ccc2nc(SCC3CC3(Cl)Cl)[nH]c2c1 (stereo unspecified),–,–,–,–,–
CC(C)(C)c1ccc(C(=O)Nc2nnc(C3=COCCO3)o2)cc1,–,–,–,–,–
O=C(N/N=C/c1c[nH]c2ccccc12)c1cc(-c2ccccc2)n[nH]1,–,–,–,37.4,–
Oc1ccccc1/C=N/Nc1nc2ccccc2o1,–,–,–,50.6,–
CCOC(=O)c1sc(NC(=O)c2ccc(C)s2)cc1C,·,–,–,43.0,–
O=C(N/N=C/c1ccc(-c2ccc([N+](=O)[O-])cc2)o1)c1cccnc1,–,–,–,33.2,–
COc1ccc(-c2cc(C(=O)N3CCCC3)c3ccccc3n2)cc1,–,148,–,–,–
CC(=O)OCc1nc2sc(C)c(C)c2c(=O)[nH]1,·,–,–,–,–
O=C(c1cc2c(s1)-c1ccccc1OC2)N1CCCC1,–,+,–,–,–
CCCC(=O)Oc1ccc2c(C)cc(=O)oc2c1,–,+,–,–,–
COCC#Cc1ccc2c(c1)O[C@H](CN(C)C(=O)CC1CC1)[C@@H](C)CN([C@H](C)CO)S2(=O)=O,12.0,·,·,·,·
CN(C)C=Nc1ncc2c3ccccc3n(CCN(C)C)c2c1C#N,·,–,–,32.8,–
O=C1CN(Cc2ccc(F)cc2)C[C@@H]2[C@@H](c3ccc(-c4ccccc4F)cc3)[C@@H](CO)N12,–,·,·,·,·

# Source: PubChem (several laboratories)
